Screens (PubChem)
Hits are enriched below; roughly 1.5% of the tested compounds scored in any of these assays.
ANO1 block: blocks the mouse calcium-activated chloride channel TMEM16A; normalized B-score (activity score, 25-100; higher = stronger inhibition) at 10 µM; Q8BHY3; HEK293 TMEM16A/YFP iodide influx fluorescence, ionomycin; 310,000 tested, 1.2% active;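 active = ratio plate-corrected score three or more library SD toward inhibition, starting fluorescence score within five deviations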;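 note: score derived from kinetic fluorescence span divided by baseline fluorescence per well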
DAGLB inh: diacylglycerol lipase beta (human) inhibition; Q8NCG7; HEK293T DAGLB membrane lysate, EnzChek fluorogenic substrate; inhibition, % at 5.17 µM; 340,000 tested, 0.059% active; in the data active = inhibition above about 34%
iPSC survival up: increases survival of single human iPS cells; hiPSC single-cell survival, ATPlite luminescence; 100% = ROCK inhibitor wells, 0% = DMSO; survival enhancement, % at 20 µM; 360,000 tested, 0.044% active; in the data active = survival enhancement above about 18%;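 note: cells exposed to compounds for 16 hours before the ATP read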
ABCB6 inh 2: blocks the human ABCB6 transporter; fluorescence ratio to DMSO, % at 10 µM; 360,000 tested, 0.19% active; K562-ABCB6 porphyrin accumulation, flow cytometry, 1 h; active compounds read low; Q9NP58;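 active = fluorescence ratio to DMSO below 75%, the collection mean minus 3 SD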;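 note: signal is porphyrin accumulated inside mitochondria; lower ratio means ABCB6 inhibition with less porphyrin fluorescence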
Target sequence (Q9NP58 whole entry, looked up): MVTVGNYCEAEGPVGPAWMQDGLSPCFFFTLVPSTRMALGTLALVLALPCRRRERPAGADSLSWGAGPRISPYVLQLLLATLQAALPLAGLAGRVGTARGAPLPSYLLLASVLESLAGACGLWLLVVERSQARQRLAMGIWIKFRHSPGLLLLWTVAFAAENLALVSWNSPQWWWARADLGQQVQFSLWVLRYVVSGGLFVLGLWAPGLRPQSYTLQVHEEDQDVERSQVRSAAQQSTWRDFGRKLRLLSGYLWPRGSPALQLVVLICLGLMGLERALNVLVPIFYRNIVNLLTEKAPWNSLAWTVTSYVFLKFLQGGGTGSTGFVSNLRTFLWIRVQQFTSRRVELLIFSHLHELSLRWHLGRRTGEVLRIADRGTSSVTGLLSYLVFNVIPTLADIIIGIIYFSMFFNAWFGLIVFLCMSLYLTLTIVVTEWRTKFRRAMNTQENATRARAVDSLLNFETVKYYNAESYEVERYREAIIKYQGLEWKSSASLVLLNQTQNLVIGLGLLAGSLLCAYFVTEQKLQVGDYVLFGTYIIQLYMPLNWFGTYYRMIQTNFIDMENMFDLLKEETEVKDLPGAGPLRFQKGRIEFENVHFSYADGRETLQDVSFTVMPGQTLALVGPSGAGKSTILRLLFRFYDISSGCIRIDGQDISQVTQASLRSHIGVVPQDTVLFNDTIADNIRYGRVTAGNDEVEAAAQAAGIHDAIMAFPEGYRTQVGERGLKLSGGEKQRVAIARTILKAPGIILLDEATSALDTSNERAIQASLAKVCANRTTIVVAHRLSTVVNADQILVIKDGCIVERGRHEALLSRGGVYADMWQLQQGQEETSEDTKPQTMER
TMEM16A act: activators or potentiators of mouse TMEM16A chloride channel. Q8BHY3. B-score at 10 µM. 340,000 tested, 0.3% active. HEK293 TMEM16A/YFP-H148Q/I152L, iodide quench fluorescence; active compounds read low. AID 623877;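 active = fluorescence-ratio B-score plate-corrected deviation score at least 3 library SD below zero, with starting fluorescence score within 5 deviations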;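 note: channel opened by trigger with iodide after compound preincubation; score built on the fluorescence ratio of max minus min over baseline; more negative score means more quench and so TMEM16A activation or potentiation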
DAGLB inh conf: DAGLB (human) inhibition, confirmation screen; shares compounds with DAGLB inh; 190 tested, 73% active; AID 504445; inhibition, % at 5.17 µM; HEK293T DAGLB membrane lysate, EnzChek fluorogenic substrate;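 active = mean inhibition over triplicate wells above a set limit taken from the primary lipase screen, cut at about 34% in these data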
Each line names hits and unclear results; the compound was inactive in the other large screens (follow-up assays come after a bar, where shown).

O=C1[C@H]2[C@@H](c3ccc(Cl)cc3)N3C(=O)N(c4cccc(Cl)c4)C(=O)[C@@]3(Cc3ccccc3)[C@H]2C(=O)N1C1CCCCC1	none
COc1ccc(-c2ccc3c(c2)S(=O)(=O)c2cccc(C(=O)NCc4cccc(OC(F)(F)F)c4)c2C3=O)cc1OC	TMEM16A act -4.6 (no result: ANO1 block)
Oc1ccc(N=Nc2nc(-c3ccccc3)c(-c3ccccc3)[nH]2)cc1	DAGLB inh 37.6 | DAGLB inh conf inactive
Cc1ccc(NC(=O)CN(C)CC(=O)Nc2cccc(F)c2)cc1S(=O)(=O)N1CCCCCC1	ANO1 block 25
Cc1ccc(S(=O)(=O)N2[C@@H](c3ccc(Br)cc3)C(C(=O)O)=CC[C@H]2c2ccc(Cl)cc2)cc1	none (no result: ANO1 block, TMEM16A act)
CCCNC(=O)C1(C)CCCN(Cc2ccc(-c3ccccn3)cc2)C1 (stereo unspecified)	none (no result: ANO1 block, DAGLB inh, TMEM16A act)
O=c1cc(-c2ccccc2)nc2nc(SCc3ccccc3)[nH]n12	iPSC survival up 31.4
CN(CC(=O)Nc1ccc(Cl)c(Cl)c1)C(=O)C1CCCC1	none (no result: ANO1 block)
COc1cc(NC(=O)[C@@H]2CCCN(S(=O)(=O)c3cccc4cccnc34)C2)cc(OC)c1OC	ANO1 block 25
Cc1nn(CCc2nn[nH]n2)c2nc(-c3ccc(Br)cc3)cc(C(F)(F)F)c12	ANO1 block 100
Cc1ccc(C)c(NC(=O)C2(C)CCN2C(C)C)c1 (stereo unspecified)	none (no result: ANO1 block, DAGLB inh, TMEM16A act)
CCOC(=O)C1(Cc2ccccc2C(F)(F)F)CCN(CCCn2cccn2)CC1	TMEM16A act -6.57
O=[N+]([O-])c1ccc(Oc2ccc(S(=O)(=O)Nc3ccccc3)cc2)cc1	ANO1 block 25
Cc1ccc(C2C(/C=C3/SC(=S)NC3=O)=C(c3cccs3)Oc3ccccc32)cc1 (stereo unspecified)	DAGLB inh 39.5 | DAGLB inh conf 44.3
CCOc1ccccc1-c1nnc(SCC(=O)NC2CC2)n1CC	none
Cc1onc(-c2ccccc2Cl)c1C(=O)Nc1nnc(-c2cccc([N+](=O)[O-])c2)s1	ANO1 block 100
CS(=O)(=O)c1ccc(-n2c(=O)n(Cc3ccccc3)c(=O)c3[nH]cnc32)cc1	none
CCOc1cc(CNCCc2ccc(S(N)(=O)=O)cc2)ccc1OCc1ccccc1	none
CCOc1ccccc1NC(=S)NCCc1ccccc1	TMEM16A act -5.24
Cc1ccc(NC(=O)N2CCC(NC(=O)c3cccc(F)c3)CC2)cc1	none
O=[N+]([O-])c1ccc(N2CCCC2)cc1NCc1ccccc1	TMEM16A act -6.54
O=C1CC(=C(c2ccccc2)c2ccccc2)C(=O)N1CCCCN1CCN(c2cccc(Cl)c2)CC1	DAGLB inh 44.7 | DAGLB inh conf 53.1
CC1(C)CC(=O)C2=C(C1)c1c(ccc3ccccc13)NC2c1cc([N+](=O)[O-])cc([N+](=O)[O-])c1O (stereo unspecified)	DAGLB inh 42.2 | DAGLB inh conf 38.7
Cc1ccc(NC(=O)COC(=O)CC2CC3CCC2C3)cc1S(=O)(=O)N1CCOCC1 (stereo unspecified)	none (no result: ANO1 block)
Nc1ccc(N=Nc2ccccc2)c2cccnc12	DAGLB inh 37.1 | DAGLB inh conf 42.2
Cc1ccc(NC(=O)CN(C)C(=O)COC(=O)CNS(=O)(=O)c2ccc(Br)cc2Cl)cc1	TMEM16A act -8.1
CCOC(=O)C1(CCCc2ccccc2)CCN(C(=O)Cc2nonc2C)CC1	TMEM16A act -6.69
O=C1CCC(=O)N1c1nc2nc(-c3ccccc3)cc(=O)n2[nH]1	TMEM16A act -23.5
N#C/C(=C\c1ccc[nH]1)Sc1nc2ccccc2s1	none
CCc1cc2c(N3CCN(c4ccccc4)CC3)ncnc2s1	ANO1 block 25
CCN1C(c2ccccc2)=C(c2ccccc2)S/C1=C/C=C1\SC(=S)N(C)C1=O	DAGLB inh 38.6 (no result: ANO1 block) | DAGLB inh conf inactive
COc1cccc(N2CCN(C(=O)CCCCCNc3nc(=S)[nH]c4ccccc34)CC2)c1	none
CCOc1cc(/C=C2\CN(CC)C/C(=C\c3ccc(O)c(OCC)c3)C2=O)ccc1O	none
COc1cc(C2c3[nH]c4ccccc4c3C[C@H]3C(=O)N(C4CC4)CC(=O)N23)ccc1OC(C)C (stereo partly specified)	none
CS(=O)(=O)N(Cc1ccco1)Cc1ccccc1Cl	none
O=S(=O)(c1ccccc1)c1nc(-c2ccccc2)oc1N1CCOCC1	none
COc1ccc(NS(=O)(=O)c2ccc3c(c2)NC(=O)CCS3)cc1Cl	none
O=C1/C(=N\S(=O)(=O)c2cccs2)C([n+]2ccccc2)=C([O-])c2ccccc21	TMEM16A act -10.5
O=C(c1cccs1)N1CCCC(c2nc3c(nnn3Cc3ccccc3Cl)c(=O)[nH]2)C1 (stereo unspecified)	none
Cc1c(N2C(=O)/C(=C/c3ccccc3)SC2=S)c(=O)n(-c2ccccc2)n1C	none
O=C(O)CCCCCN1C(=O)/C(=C\c2ccc(-c3ccc(Cl)cc3)o2)SC1=S	none
Cc1ccc(SCC(=O)c2cc(C)c(O)c(C)c2)cc1	none
COc1ccc(OC)c(NS(=O)(=O)c2ccc(Cl)nc2)c1	none
CC(=O)N1CCN(c2ccc(Oc3ccc([N+](=O)[O-])c(C(F)(F)F)c3)cc2)CC1	ANO1 block 100
Cn1c(N)c(N=O)c(=O)n(C)c1=S	none (no result: ANO1 block)
Nc1cc2c(cc1[N+](=O)[O-])-c1ccccc1C2=NO	DAGLB inh 34.8 (no result: ANO1 block) | DAGLB inh conf inactive
COc1ccc2[nH]c(=O)c(CN(Cc3nnnn3Cc3ccco3)C3CCCCC3)cc2c1	none
CCN(CCn1cccn1)C(=O)CCc1nnc(C2CCCCC2)o1	none
C=CCN(C(=O)C1=NN(C2CCS(=O)(=O)C2)C(=O)CC1)c1nc(-c2ccc([N+](=O)[O-])cc2)cs1 (stereo unspecified)	TMEM16A act -4.7
O=S(=O)(NC1CCCCC1N1CCN(c2ccc(F)cc2)CC1)c1ccc(Cl)cc1 (stereo unspecified)	TMEM16A act -34.3
CC(=O)CCN1C(=O)NC2(CCCc3ccccc32)C1=O (stereo unspecified)	none
CC1CCC(C(O)(C(=O)O)C2CCCCC2)CC1C (stereo unspecified)	none (no result: ANO1 block)
Cc1[nH]oc(=O)c1N=Nc1ccc2[nH]c(=O)[nH]c2c1	ABCB6 inh 2 71.0
CC1(C)CC(=O)C=C(Nc2cccc(F)c2)C1	none
COc1ccc(NC(=O)CC2C(=O)N(CCc3ccccc3)C(=S)N2Cc2cccnc2)cc1 (stereo unspecified)	ANO1 block 25
Cc1nc2nc(N)nn2c(C)c1C/C=C/c1ccccc1	TMEM16A act -36.6
COc1cccc(NC(=O)CN(C)C(=O)c2cc3ccccc3cc2OC)c1	TMEM16A act -34.1 (no result: ANO1 block)
O=C(Nc1cccc(C(F)(F)F)c1)c1cccc(NS(=O)(=O)c2ccc(O)c(C(=O)O)c2)c1	DAGLB inh 40.8 | DAGLB inh conf inactive
